HT1080NT lethal: kills 2HG-producing HT-1080-NT fibrosarcoma cells | Potency, µM (highest dose often 46.1 µM), hits mostly cytotoxic | AID 686970 | HT-1080-NT fibrosarcoma viability, CellTiter-Glo ATP luminescence, 48 h | actives 1.6% (n = 360,000);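 note: NT is the 2HG producing partner of a matched IDH1 knockdown line; nearly all actives have a fitted effect of over 55% in size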
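HT-1080-NT; 750 cells/well; 5% FBS RPMI; 48 h compound, 37 degrees C; CellTiter-Glo luminescence; curve fitting and curve-class assignment.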
IL-1B inflam inh: inhibitors of inflammasome signaling (IL-1 beta secretion) | activity change, % at 57.5 µM | THP-1 LPS/ATP IL-1B secretion, AlphaLISA, 16 h; hits give low values | actives 4.7% (n = 360,000); in the data active = activity change below about -50%; inconclusive = mostly about -30% to -49%
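THP-1 cells pretreated 1 hr with compounds (up to 57.5 uM final), then stimulated with LPS (250 ng/mL final) plus ATP (1.25 mM final); secreted IL-1B measured by AlphaLISA after 16 hr, decreased signal indicating inhibition.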
TDP1 cell noCPT: qHTS for Inhibitors of human tyrosyl-DNA phosphodiesterase 1 (TDP1): qHTS in cells in absence of CPT; DT40 Tdp1-/- hTDP1 cells, no CPT, ATP luminescence, 48 h; Potency, µM (titrated, usually from 46.2 µM), most hits filed as inhibitors; actives 15% (n = 420,000); note: nearly all actives have a fitted effect of over 55% in size
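A cellular qHTS used chicken DT40 cells lacking endogenous Tdp1 but carrying stably transfected human TDP1. Compounds were applied without camptothecin, and cell growth kinetics were judged by ATP-dependent luminescence after ≥48 hr.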
DT40 TDP1 CPT: growth inhibition of DT40 Tdp1-/-;hTDP1 cells with camptothecin (screen for TDP1 inhibitors). chicken DT40 Tdp1-/-;hTDP1 cells + 20 nM CPT, ATP luminescence, 48 h. actives 12% (n = 420,000). Potency, µM (titrated, usually from 46.2 µM), most hits filed as inhibitors; note: nearly all actives have a fitted effect of over 55% in size
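Cell growth measured by CellTiter-Glo luminescence after a minimum 48 h, 37 C compound exposure with 20 nM CPT in Tdp1-knockout DT40 cells stably expressing hTDP1, seeded 400/well; qHTS titration format.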
ELG1 repair inh: inhibitors of ELG1-dependent DNA repair in HEK293T cells; HEK293T ELG1-luciferase reporter, luminescence, 16 h; DNA damage induced by 5-fluorouridine; Potency, µM (top dose mostly 46.1 µM), actives largely listed as inhibitors; actives 2.3% (n = 330,000); note: nearly all actives have a fitted effect of over 55% in size
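HEK293T cells expressing luciferase-tagged ELG1 (2,000/well) received 5-Fluorouridine plus compound or DMSO for 16 hr at 37 °C. Luciferase was read by ONE-Glo luminescence after 30 min at room temperature.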
HT1080 IDH1KD tx: kills HT-1080 cells with IDH1 knockdown; actives 2% (n = 360,000); Potency, µM (series often up to 46.1 µM), most hits filed as cytotoxic; AID 686971; HT-1080 IDH1 knockdown viability, ATP luminescence, 48 h
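HT-1080-IDH1KD cells (IDH1 knocked down), 750/well in RPMI with 5% FBS, treated with compound 48 h at 37 degrees C. Viability by CellTiter-Glo luminescence, normalised to DMSO and no-cell wells; concentration-response curves classed.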
ELG1 FLuc counter: luciferase inhibition in cell-free luciferin readout for ELG1 hits | AID 624247 | cell-free firefly luciferase luminescence counter-screen, ViewLux | shares compounds with ELG1 repair inh | Potency, µM (highest dose often 46.1 µM), most hits filed as inhibitors | actives 3% (n = 350)
ELG1-Luc inh: confirmation of human ELG1-dependent DNA repair inhibitors. shares compounds with ELG1 repair inh. HEK293T ELG1-luciferase levels, luminescence; cells co-treated with 5-fluorouridine. Potency, µM (top dose mostly 46.1 µM), most hits filed as inhibitors. actives 68% (n = 670); note: nearly all actives have a fitted effect of over 55% in size
ELG1-Luc MMS: MMS-stimulated human ELG1 repair inhibition, confirmed | Potency, µM (series often up to 46.1 µM), actives largely listed as inhibitors | actives 53% (n = 670) | AID 624249 | shares compounds with ELG1 repair inh | HEK293T luciferase-tagged ELG1 level, MMS stimulated; note: nearly all actives have a fitted effect of over 60% in size
ELG1 5FU viab: confirmation of ELG1 repair inhibitors: viability with 5FU | Potency, µM (highest dose often 46.1 µM), most hits filed as cytotoxic | cell viability with 5-FU, ELG1-dependent repair | 670 tested, under 10 active | shares compounds with ELG1 repair inh;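 note: ELG1-luc HEK293T cells cotreated with 5-fluorouridine at 10 µM final; viability measured 16 h after compound addition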
ELG1 MMS viab: confirmation of ELG1 repair inhibitors: viability with MMS; Potency, µM (doses to about 46.1 µM), actives largely listed as cytotoxic; actives 33% (n = 670); Cell viability with MMS, ELG1-dependent DNA repair; shares compounds with ELG1 repair inh;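 note: ELG1-luc HEK293T cells co-treated with 10 µM MMS; viability read 16 h after compound addition; nearly all actives have a fitted effect of over 60% in size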
ELG1 unstim viab: counter-screen for ELG1 repair inhibitors: unstimulated cell viability; actives 8% (n = 900); Potency, µM (top dose mostly 45.9 µM), actives largely listed as cytotoxic; cell viability counter-screen, unstimulated, luminescence; shares compounds with ELG1 repair inh;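 note: compound exposure lasted 16 hours before reading; nearly all actives have a fitted effect of over 55% in size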
FLuc biochem: firefly luciferase inhibition counter-screen; shares compounds with ELG1 repair inh; purified firefly luciferase, luminescence counter-screen; Potency, µM (top dose mostly 57.5 µM), usual class: inhibitors; actives 10% (n = 350); AID 624253
Numbers stand for hits; - = inactive; ? = inconclusive; . = no result shown. Sampled rows, rich in hits. Any-hit rate of the full collection: about 19%. Unless noted, calls come from the whole dose curve; as a rule, active = well fitted curve in the direction sought with a large enough effect; inconclusive = small, poorly fitted or top-dose-only effect, or another doubt; inactive = no such curve, though single readings can be large; an effect the other way counts as inactive or inconclusive.

SMILES	HT1080NT lethal	IL-1B inflam inh	TDP1 cell noCPT	DT40 TDP1 CPT	ELG1 repair inh	HT1080 IDH1KD tx	ELG1-Luc inh	ELG1-Luc MMS	ELG1 5FU viab	ELG1 MMS viab	ELG1 unstim viab	others
COc1ccc(N2CCCn3c2nc2c3c(=O)n(CCc3ccccc3)c(=O)n2C)cc1	-	-	14.6µM	?	4.11µM	-	17.7µM	15.8µM	?	-	-
N=c1c(C(=O)NC2CCCCC2)cc2c(=O)n3ccccc3nc2n1Cc1ccccc1	-	-	?	?	-	-	.	.	.	.	.
CSc1ccc(S(=O)(=O)NC2CC2)cc1	-	-	-	-	-	-	.	.	.	.	.
CN(C(=O)c1sc2nc(N3CCOCC3)c3c(c2c1N)CCCC3)c1ccccc1	-	-	23.1µM	?	13µM	-	15.8µM	22.3µM	?	-	-	ELG1 FLuc counter=-;FLuc biochem=-
CC(NC(=O)c1ccccc1NC(=O)CN1CCN(c2ccccc2O)CC1)c1ccccc1 (stereo not given)	-	-	?	?	2.31µM	-	5.6µM	?	?	?	-
COc1ccc(CNC(=O)C2=CC(c3ccc(OC)cc3)=NS(=O)(=O)N2C)cc1	-	-	-	-	-	-	.	.	.	.	.
COc1cccc(CNC(=O)C(=O)NCC(c2ccc3c(c2)OCO3)N2CCOCC2)c1 (stereo not given)	.	.	-	-	.	.	.	.	.	.	.
COc1cccc2cc(-c3cc(=O)oc4ccc(OCC(C)=O)cc34)oc12	-	-	?	?	2.59µM	-	6.28µM	11.2µM	-	-	?
CCC(=O)N1CCc2cc(S(=O)(=O)CCC(=O)NCCc3ccccc3)ccc21	-	-	-	-	-	-	.	.	.	.	.
O=S(=O)(c1ccc(Br)cc1)c1nnn2c1nc(Nc1cccc(C(F)(F)F)c1)c1sccc12	.	.	-	-	.	.	.	.	.	.	.
CCOC(=O)c1c(NC(=O)Cn2cc([N+](=O)[O-])cn2)sc2c1CCC2	-	-	-	-	1.8µM	-	-	18µM	-	7.9µM	?
O=C(Nc1nc2ccc(S(=O)(=O)N3CCCCC3)cc2s1)C1CCCO1 (stereo not given)	-	-	?	?	-	-	.	.	.	.	.
O=C(NC1(C(F)(F)F)C(=O)Nc2c1c(=O)[nH]c(=O)n2CCc1ccccc1)c1ccc(Cl)cc1 (stereo not given)	.	.	-	-	.	.	.	.	.	.	.
O=C(N/N=C1\CC2CC=CC12)c1ccc(COc2ccccc2)cc1 (stereo not given)	-	-	?	-	-	-	.	.	.	.	.

Compound activity from PubChem.
